40 compounds from the supplement of paper PMC10127200 can be followed below.

Structures are written as SMILES. Several values for one entry are separate records, joined by “and”; a condition that tells them apart may be missing. Identical values can stand only once. Counter-ions that a name gives are not always drawn.

This assay deals with 786-O. As to the kind of experiment: Euclidean distance of Cell Painting phenotypic profile (signed KS, 77 features) to DMSO centroid (dimensionless distance); 5 or 10 uM (library dependent); higher = stronger phenotypic change vs DMSO (phenoactivity). The following applies: 48 h. The method in brief:
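Five cancer lines, together with a healthy fibroblast line, received library compounds for 48 h at a library-dependent 10 or 5 uM and 0.1% DMSO final. Harmony then derived 77 features from confocal 20X images (9 fields/well) of the stained cells, scoring each as a signed Kolmogorov-Smirnov statistic against same-plate vehicle wells. After plate-position correction, correlation weighting and replicate averaging at the top dose, phenoactivity was taken as each profile's Euclidean distance to the median vehicle profile.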
`CO/N=C(\C(=O)N[C@@H]1C(=O)N2C(C(=O)O)=C(CSC(=O)c3ccco3)CS[C@H]12)c1csc(N)n1` [Ceftiofur] displayed an Euclidean distance of 0.442.
For `C[C@H](CCC(=O)O)[C@H]1CC[C@H]2[C@@H]3[C@H](O)C[C@@H]4C[C@H](O)CC[C@]4(C)[C@H]3C[C@H](O)[C@]12C` [Cholic acid] the value was 1.14.
For the compound `O=c1oc2cc(O)ccc2s1` [Tioxolone], the Euclidean distance is 1.49.
For `Cc1cnc(Nc2ccc(OCCN3CCCC3)cc2)nc1Nc1cccc(S(=O)(=O)NC(C)(C)C)c1` the value was 4.21; for `CCCNC(C)C(=O)Nc1ccccc1C` (stereo not given) [Prilocaine], 1.25; for `C[C@H]1CNC(=O)c2cnn3ccc(nc23)N[C@H](C)c2cc(F)ccc2O1`, 4.06.
In turn, `CNCCc1ccccn1` [Betahistine mesylate] yielded an Euclidean distance of 0.848.
The figure for `CCN1CCC[C@H]1CNC(=O)c1cc(S(N)(=O)=O)ccc1OC` [Levosulpiride] is 1.03; for `S=C(NCc1ccc2c(c1)OCO2)N1CCN(c2ncnc3c2oc2ccccc23)CC1` [Amuvatinib (MP-470)] it is 1.2.
`Cc1ccc(NC(=O)C2(c3ccc4c(c3)OC(F)(F)O4)CC2)nc1-c1cccc(C(=O)O)c1` [VX-809 (Lumacaftor)]: the Euclidean distance was determined as 1.11.
For `CCOC(=O)c1ccc(O)cc1` [Ethylparaben], the Euclidean distance stood at 0.729.
For `CCCCCCCCCCCCCCCC(=O)O[C@@H]1[C@@H](O)[C@@H](O)[C@@H]([C@H](NC(=O)[C@@H]2C[C@@H](CCC)CN2C)[C@H](C)Cl)O[C@@H]1SC` [Clindamycin palmitate HCl] the value was 1.39; for `CC(=O)c1c(C)c2cnc(Nc3ccc(N4CCNCC4)cn3)nc2n(C2CCCC2)c1=O`, 5.92 and 5.88.
For `CC(C)c1ccc(NC(=O)Cn2cnc3c2c(=O)n(C)c(=O)n3C)cc1` the value was 1.03.
The figure for `Cc1ccc(C(=O)Nc2ccc(CN3CCN(C)CC3)c(C(F)(F)F)c2)cc1C#Cc1cnc2cccnn12` is 4.62; for `CO[C@@H]1[C@H](OC(=O)/C=C/C=C/C=C/C=C/C(=O)O)CC[C@]2(CO2)[C@H]1[C@@]1(C)O[C@@H]1CC=C(C)C` [Fumagillin] it is 2.75.
As to `O=C(NC1CCNCC1)c1n[nH]cc1NC(=O)c1c(Cl)cccc1Cl`, the Euclidean distance is 3.37.
The figure for `C[C@H](CS)C(=O)N1CCC[C@H]1C(=O)O` [Captopril] is 1.01; for `O=C(OCc1ccccc1)c1ccccc1` [Benzyl benzoate] it is 0.857; for `CCCC(=O)[O-].[Na+]` [Sodium butyrate] it is 1.42.
As to `N#CCNC(=O)c1ccc(-c2ccnc(Nc3ccc(N4CCOCC4)cc3)n2)cc1` [Momelotinib (CYT387)], the Euclidean distance is 2.83.
For the compound `CCc1c2c(nc3ccc(OC(=O)N4CCC(N5CCCCC5)CC4)cc13)-c1cc3c(c(=O)n1C2)COC(=O)[C@]3(O)CC` [Irinotecan HCl Trihydrate], the Euclidean distance was 3.01.
With `COC(=O)CCC(=O)CN` [Methyl Aminolevulinate Hydrochloride], the Euclidean distance was found to be 1.52.
For the compound `O=C(O)c1ccccc1O` [Salicylic acid], the Euclidean distance was found to be 0.877.
The figure for `CCCC(=O)Nc1ccc(OCC(O)CNC(C)C)c(C(C)=O)c1` (stereo not given) [Acebutolol HCl] is 0.96; for `CC(=O)O[C@H]1C(=O)[C@@]2(C)[C@H]([C@H](OC(=O)c3ccccc3)[C@]3(O)C[C@H](OC(=O)[C@H](O)[C@@H](NC(=O)c4ccccc4)c4ccccc4)C(C)=C1C3(C)C)[C@]1(OC(C)=O)CO[C@@H]1C[C@@H]2O` [Paclitaxel] it is 3.07.
The figure for `Nc1cc(Cl)c(N=C2NCCN2)c(Cl)c1` [Apraclonidine HCl] is 0.986; for `COc1ccccc1OCC(O)CN1CCN(CC(=O)Nc2c(C)cccc2C)CC1` (stereo not given) [Ranolazine] it is 1.2.
Compound `C1=N/C2=N/c3ccc(OCCN4CCCC4)c(c3)COC/C=C/COCc3cccc(c3)C(=C1)N2` [Pacritinib (SB1518)] showed an Euclidean distance of 3.54.
The compound `CCOC(=O)[C@H](CCc1ccccc1)N[C@@H](C)C(=O)N1[C@H](C(=O)O)C[C@H]2CCCC[C@@H]21` [Trandolapril] returned an Euclidean distance of 1.34.
The figure for `CC(=C(CCOC(=O)C(C)C)SSC(CCOC(=O)C(C)C)=C(C)N(C=O)Cc1cnc(C)nc1N)N(C=O)Cc1cnc(C)nc1N` (stereo in doubt) [Sulbutiamine] is 1.35; for `CCN(CCO)CCCC(C)Nc1ccnc2cc(Cl)ccc12` (stereo not given) [Hydroxychloroquine Sulfate] it is 3.48; for `CC(C)c1onc(-c2c(Cl)cccc2Cl)c1COc1ccc(/C=C/c2cccc(C(=O)O)c2)c(Cl)c1` it is 1.58.
The figure for `OC(Cn1cncn1)(Cn1cncn1)c1ccc(F)cc1F` [Fluconazole] is 1.5; for `Cc1ccc(=O)n(-c2ccccc2)c1` [Pirfenidone] it is 1.25.
For `CN(C)CCC=C1c2ccccc2CCc2ccccc21` [Amitriptyline HCl] the value was 1.34; for `CO[C@@H]1[C@@H](O[C@@H]2O[C@H](C)[C@@H](O[C@H]3C[C@@](C)(O)[C@@H](OC(=O)CC(C)C)[C@H](C)O3)[C@H](N(C)C)[C@H]2O)[C@@H](CC=O)C[C@@H](C)[C@@H](O)/C=C/C=C/C[C@@H](C)OC(=O)C[C@H]1OC(C)=O` [Josamycin], 1.22; for `C[C@H]1NCc2cc(-c3ccc4c(=O)c(C(=O)O)cn(C5CC5)c4c3OC(F)F)ccc21` [Garenoxacin], 0.629.
With `Cc1ccc2c(c1)C(=O)C1(O)CCN(c3ccccc3)C1=N2` (single isomer, unassigned; (-)) [(-)-Blebbistatin], the Euclidean distance worked out at 1.29.
For `C=CCCCCCCCCC(=O)[O-].C=CCCCCCCCCC(=O)[O-].[Zn+2]` [Zinc Undecylenate] the value was 1.22.
